# Test results as given in PubChem BioAssay (Tox21).
# Results filed as inconclusive are left out. Where a call stands in place of a potency, no number is given. Calls of active or inactive are those of the source. Calls come from the whole dose curve; as a rule, active = well fitted curve in the direction sought with a large enough effect in the repeat runs; inconclusive = weak or mixed curves; inactive = no such curve, though single readings can be large; an effect the other way counts as inactive or inconclusive.
# Experiments:
# [1] = target: Cytochrome P450 2C19 (Homo sapiens) (UniProt P33261); assay: Cytochrome P450 Family 2 Subfamily C Member 19 (CYP2C19) small molecule antagonists: luciferase reporter qHTS assay (AID 1671197); conditions: P450-Glo CYP2C19 enzyme, luciferin luminescence, 1 h; series mostly up to 115 µM; note: nearly all actives have a fitted effect of over 65% in size
# Method in brief: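 Inhibition of CYP2C19 was scored from loss of luminescence in a P450-Glo proluciferin substrate assay, NADPH-started and run 1 h at 37C, with ketoconazole as positive control.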
# [2] = target: Voltage-gated inwardly rectifying potassium channel KCNH2 (Homo sapiens) (UniProt Q12809); assay: Human Ether-a-go-go-Related Gene (hERG) channel small molecule antagonists: fluorescence cell-based qHTS assay (AID 1671200); conditions: hERG-U2OS cells, FluxOR thallium flux fluorescence; series mostly up to 76.8 µM; note: nearly all actives have a fitted effect of over 50% in size;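 for activity change, negative = inhibition: hERG-expressing U2OS cells given a thallium stimulus after FluxOR II dye loading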
# Method in brief: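 Thallium served as the potassium surrogate; its influx into dye-loaded U2OS cells carrying the channel was measured by fluorescence over 2 min.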
# [3] = target: Cytochrome P450 3A4 (Homo sapiens) (UniProt P08684); assay: Cytochrome P450 Family 3 Subfamily A Member 4 (CYP3A4) small molecule antagonists: luciferase reporter qHTS assay (AID 1671201); conditions: P450-Glo CYP3A4 enzyme, luciferin luminescence, 1 h; series mostly up to 115 µM; note: nearly all actives have a fitted effect of over 50% in size
# Method in brief: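 Relative luminescence units after 20 min with luciferin detection reagent served as read-out. Beforehand, CYP3A4 turned over a proluciferin substrate for 1 h at room temperature with NADPH regeneration, following 10 min compound preincubation.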
# [4] = target: Cytochrome P450 1A2 (Homo sapiens) (UniProt P05177); assay: Cytochrome P450 Family 1 Subfamily A Member 2 (CYP1A2) small molecule antagonists: luciferase reporter qHTS assay (AID 1671199); conditions: P450-Glo CYP1A2 enzyme, luciferin luminescence, 1 h; series mostly up to 115 µM; note: nearly all actives have a fitted effect of over 50% in size
# Method in brief: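 Room-temperature CYP1A2 reaction with proluciferin substrate: compounds added from DMSO, 10 min preincubation, NADPH regeneration for 1 h. Luciferin detection reagent then added; luminescence recorded as RLU.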
# [5] = target: Cytochrome P450 2C9 (Homo sapiens) (UniProt P11712); assay: Cytochrome P450 Family 2 Subfamily C Member 9 (CYP2C9) small molecule antagonists: luciferase reporter qHTS assay (AID 1671198); conditions: P450-Glo CYP2C9 enzyme assay, luciferin luminescence; series mostly up to 115 µM; note: nearly all actives have a fitted effect of over 50% in size
# Method in brief: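 CYP2C9 activity was measured with a P450-Glo proluciferin substrate. Enzyme–substrate mix was held with compound for 10 min at room temperature, then NADPH regeneration solution was added for 1 h at 37C. Luciferin product was read as luminescence.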
# Potency is the fitted concentration of half-maximal effect.
# Cytochrome P450 2C19 (Homo sapiens), sequence (P33261 whole entry, looked up): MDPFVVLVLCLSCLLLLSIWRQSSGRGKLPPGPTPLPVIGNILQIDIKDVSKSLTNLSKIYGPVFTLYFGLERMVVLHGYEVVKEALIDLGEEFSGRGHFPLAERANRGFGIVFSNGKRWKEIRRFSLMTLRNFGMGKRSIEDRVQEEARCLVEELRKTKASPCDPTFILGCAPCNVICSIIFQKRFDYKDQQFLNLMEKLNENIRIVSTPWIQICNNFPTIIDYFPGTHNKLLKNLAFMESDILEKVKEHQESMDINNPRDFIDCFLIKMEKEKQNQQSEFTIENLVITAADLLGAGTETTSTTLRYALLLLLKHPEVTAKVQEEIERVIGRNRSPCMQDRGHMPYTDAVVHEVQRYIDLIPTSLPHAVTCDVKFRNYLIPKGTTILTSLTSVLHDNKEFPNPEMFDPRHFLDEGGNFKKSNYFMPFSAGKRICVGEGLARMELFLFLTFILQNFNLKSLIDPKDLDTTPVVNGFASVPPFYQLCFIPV
# Cytochrome P450 2C9 (Homo sapiens), sequence (P11712 whole entry, looked up): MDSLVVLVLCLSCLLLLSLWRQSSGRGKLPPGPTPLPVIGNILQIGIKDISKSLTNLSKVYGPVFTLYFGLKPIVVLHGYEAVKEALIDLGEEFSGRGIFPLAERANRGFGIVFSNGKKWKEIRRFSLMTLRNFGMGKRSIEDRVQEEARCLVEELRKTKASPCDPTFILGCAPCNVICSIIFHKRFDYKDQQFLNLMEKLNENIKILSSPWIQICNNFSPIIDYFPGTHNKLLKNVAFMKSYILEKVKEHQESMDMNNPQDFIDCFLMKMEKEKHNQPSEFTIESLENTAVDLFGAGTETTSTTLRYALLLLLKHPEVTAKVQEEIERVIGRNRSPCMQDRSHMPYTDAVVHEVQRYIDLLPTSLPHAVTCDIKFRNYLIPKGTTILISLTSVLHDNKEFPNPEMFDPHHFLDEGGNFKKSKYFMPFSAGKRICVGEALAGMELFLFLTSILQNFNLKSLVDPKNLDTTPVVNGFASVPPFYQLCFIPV
# Voltage-gated inwardly rectifying potassium channel KCNH2 (Homo sapiens), sequence (Q12809 whole entry, looked up): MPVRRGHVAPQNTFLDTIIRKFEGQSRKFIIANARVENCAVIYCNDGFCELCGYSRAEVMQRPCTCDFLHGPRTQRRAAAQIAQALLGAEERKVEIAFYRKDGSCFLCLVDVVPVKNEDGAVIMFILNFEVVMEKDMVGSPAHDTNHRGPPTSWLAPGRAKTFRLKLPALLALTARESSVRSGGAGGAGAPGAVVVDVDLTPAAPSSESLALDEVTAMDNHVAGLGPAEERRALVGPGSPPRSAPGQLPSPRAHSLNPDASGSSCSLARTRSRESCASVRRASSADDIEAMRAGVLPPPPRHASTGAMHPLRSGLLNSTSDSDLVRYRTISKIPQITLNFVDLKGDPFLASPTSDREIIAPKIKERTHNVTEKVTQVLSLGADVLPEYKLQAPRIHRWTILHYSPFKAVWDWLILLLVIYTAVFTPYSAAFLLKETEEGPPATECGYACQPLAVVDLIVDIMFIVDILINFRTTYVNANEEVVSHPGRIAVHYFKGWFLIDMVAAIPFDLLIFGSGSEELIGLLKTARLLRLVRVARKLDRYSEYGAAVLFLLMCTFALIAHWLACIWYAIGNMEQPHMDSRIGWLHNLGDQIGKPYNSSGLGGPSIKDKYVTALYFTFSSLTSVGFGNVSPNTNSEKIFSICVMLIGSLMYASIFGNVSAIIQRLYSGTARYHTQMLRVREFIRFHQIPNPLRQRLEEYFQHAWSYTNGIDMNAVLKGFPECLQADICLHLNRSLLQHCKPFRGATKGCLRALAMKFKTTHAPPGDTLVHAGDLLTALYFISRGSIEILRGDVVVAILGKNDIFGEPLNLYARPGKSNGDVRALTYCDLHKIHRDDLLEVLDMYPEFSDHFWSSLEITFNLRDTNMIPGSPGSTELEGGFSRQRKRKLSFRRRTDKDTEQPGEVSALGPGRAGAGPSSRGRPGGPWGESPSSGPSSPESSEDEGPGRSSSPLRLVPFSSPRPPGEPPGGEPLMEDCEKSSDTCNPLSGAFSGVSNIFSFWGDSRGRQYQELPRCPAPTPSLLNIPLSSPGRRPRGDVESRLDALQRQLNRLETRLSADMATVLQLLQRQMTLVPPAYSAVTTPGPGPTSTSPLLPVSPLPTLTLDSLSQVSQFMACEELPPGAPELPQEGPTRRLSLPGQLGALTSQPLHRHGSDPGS
# Cytochrome P450 3A4 (Homo sapiens), sequence (P08684 whole entry, looked up): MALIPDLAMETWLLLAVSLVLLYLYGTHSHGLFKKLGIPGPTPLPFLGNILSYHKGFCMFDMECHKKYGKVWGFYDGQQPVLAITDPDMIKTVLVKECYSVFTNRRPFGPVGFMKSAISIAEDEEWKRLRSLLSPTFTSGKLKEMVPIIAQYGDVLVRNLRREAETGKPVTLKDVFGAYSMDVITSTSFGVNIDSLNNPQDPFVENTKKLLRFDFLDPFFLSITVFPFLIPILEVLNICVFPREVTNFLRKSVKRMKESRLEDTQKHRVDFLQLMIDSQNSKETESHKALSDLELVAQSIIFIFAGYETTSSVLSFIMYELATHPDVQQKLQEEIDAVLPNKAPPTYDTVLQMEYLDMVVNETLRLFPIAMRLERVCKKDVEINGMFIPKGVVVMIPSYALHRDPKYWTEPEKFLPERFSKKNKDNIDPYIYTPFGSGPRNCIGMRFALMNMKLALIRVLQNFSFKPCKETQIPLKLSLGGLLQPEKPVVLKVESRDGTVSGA
# Cytochrome P450 1A2 (Homo sapiens), sequence (P05177 whole entry, looked up): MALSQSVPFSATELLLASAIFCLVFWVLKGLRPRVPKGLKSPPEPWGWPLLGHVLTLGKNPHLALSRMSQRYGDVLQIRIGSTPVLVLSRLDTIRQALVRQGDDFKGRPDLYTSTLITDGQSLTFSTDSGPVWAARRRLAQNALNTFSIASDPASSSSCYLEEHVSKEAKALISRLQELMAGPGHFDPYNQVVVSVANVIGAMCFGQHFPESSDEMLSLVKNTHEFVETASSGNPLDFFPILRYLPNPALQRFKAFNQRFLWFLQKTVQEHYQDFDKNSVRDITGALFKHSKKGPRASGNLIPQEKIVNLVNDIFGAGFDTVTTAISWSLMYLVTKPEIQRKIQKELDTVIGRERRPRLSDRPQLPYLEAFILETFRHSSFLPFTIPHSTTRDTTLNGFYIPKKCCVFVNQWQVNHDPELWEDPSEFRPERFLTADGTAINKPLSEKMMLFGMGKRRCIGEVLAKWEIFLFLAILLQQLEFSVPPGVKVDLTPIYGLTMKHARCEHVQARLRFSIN
smiles,measurement,setting,value
CC(C)Cc1nccs1,Potency,[1],40.7 µM (active)
same,Potency,[2],inactive
same,Potency,[3],inactive
Cc1c(Cl)cccc1Nc1ccccc1C(=O)O,Potency,[1],inactive
same,Potency,[2],inactive
same,Potency,[3],inactive
CC1(C)[C@@H]2CC[C@]3(C2)[C@@H]1C(=O)CCC3(C)C,Potency,[1],39.9 µM (active)
same,Potency,[4],inactive
same,Potency,[2],inactive
same,Potency,[3],17.8 µM (active)
CCC(C(=O)O)c1ccc(N2Cc3ccccc3C2=O)cc1 (configuration not stated),Potency,[1],21.9 µM (active)
same,Potency,[2],inactive
same,Potency,[3],inactive
Cc1ccc2ccccc2c1[N+](=O)[O-],Potency,[5],inactive
same,Potency,[4],2.52 µM (active)
same,Potency,[2],inactive
Clc1ccccc1-c1nc(-c2ccncc2)no1,Potency,[1],0.977 µM (active)
same,Potency,[4],0.512 µM (active)
same,Potency,[2],inactive
same,Potency,[3],30.9 µM (active)
O=C(O)CNc1ccccc1,Potency,[1],inactive
same,Potency,[2],inactive
same,Potency,[3],inactive
Cc1c(N=C=O)cccc1N=C=O,Potency,[1],72.4 µM (active)
same,Potency,[2],inactive
C=Cc1ccc(C=C)cc1,Potency,[5],inactive
same,Potency,[4],inactive
same,Potency,[2],inactive
CNc1ccccc1,Potency,[1],31.7 µM (active)
same,Potency,[4],inactive
same,Potency,[2],inactive
same,Potency,[3],inactive
Sc1nc(S)nc(S)n1,Potency,[1],inactive
same,Potency,[4],inactive
same,Potency,[2],inactive
same,Potency,[3],inactive
Cc1cc(N)n(-c2ccccc2)n1,Potency,[1],28.3 µM (active)
same,Potency,[4],39.9 µM (active)
same,Potency,[2],inactive
same,Potency,[3],inactive
C[C@]12CCC(=O)C=C1[C@@H]1C[C@@H]1[C@H]1[C@@H]3[C@@H]4C[C@@H]4[C@@]4(CCC(=O)O4)[C@@]3(C)CC[C@@H]12,Potency,[1],0.871 µM (active)
same,Potency,[4],inactive
same,Potency,[2],inactive
same,Potency,[3],inactive
O=C(c1ccc(Cl)cc1)c1ccc(Cl)cc1,Potency,[1],1 µM (active)
same,Potency,[4],2.52 µM (active)
same,Potency,[2],inactive
same,Potency,[3],inactive
O=C(OC1C[C@H]2CC[C@@H](C1)[N+]21CCCC1)C(O)(c1ccccc1)c1ccccc1 (some centres not stated),Potency,[5],inactive
same,Potency,[4],inactive
same,Potency,[2],inactive
O=C(OCCN1CCOCC1)c1cccnc1Nc1cccc(C(F)(F)F)c1,Potency,[5],17.4 µM (active)
same,Potency,[4],9.77 µM (active)
same,Potency,[2],10.7 µM (active)
CCCCCCCCC(=O)OCC(C)OC(=O)CCCCCCCC (configuration not stated),Potency,[1],83.4 µM (active)
same,Potency,[2],inactive
same,Potency,[3],inactive
CCOC(=O)CC(O)(CC(=O)OCC)C(=O)OCC,Potency,[1],35.6 µM (active)
same,Potency,[2],inactive
same,Potency,[3],inactive
CC(O)C(C)O (configuration not stated),Potency,[1],inactive
same,Potency,[2],inactive
same,Potency,[3],inactive
CCC(=O)O[C@]1(C(=O)COC)[C@@H](C)C[C@H]2[C@@H]3CCC4=CC(=O)C=C[C@]4(C)C3(F)[C@@H](O)C[C@@]21C (some centres not stated),Potency,[4],inactive
same,Potency,[2],inactive
CCCCCO,Potency,[5],inactive
same,Potency,[2],inactive
same,Potency,[3],inactive
CC(CCl)OC(C)CCl (configuration not stated),Potency,[5],inactive
same,Potency,[4],inactive
same,Potency,[2],inactive
same,Potency,[3],inactive
O=[N+]([O-])c1ccccc1CCO,Potency,[5],inactive
same,Potency,[2],inactive
same,Potency,[3],inactive
[O-][n+]1ccc(Cl)cc1,Potency,[5],inactive
same,Potency,[4],inactive
same,Potency,[2],inactive
same,Potency,[3],inactive
CC(C(=O)O)c1ccc(/C=C2\CCCCC2=O)cc1 (configuration not stated),Potency,[5],inactive
same,Potency,[4],inactive
same,Potency,[2],inactive
same,Potency,[3],inactive
CCCCCCOC(=O)c1ccccc1,Potency,[5],inactive
same,Potency,[4],20 µM (active)
same,Potency,[2],inactive
same,Potency,[3],inactive
C/C(=C\C(C)CC(C)CC(C)C)C1CC(=O)OC1=O (configuration not stated),Potency,[5],56.4 µM (active)
same,Potency,[4],inactive
same,Potency,[2],inactive
same,Potency,[3],inactive
C/C=C1\[C@H]2C=C(C)C[C@]1(N)c1ccc(=O)[nH]c1C2,Potency,[5],inactive
same,Potency,[4],inactive
same,Potency,[2],inactive
same,Potency,[3],inactive
O=[N+]([O-])c1cccc(I)c1,Potency,[5],inactive
same,Potency,[4],31.6 µM (active)
same,Potency,[2],inactive
same,Potency,[3],inactive
CC(C)C/C=C(\C=O)c1ccccc1,Potency,[5],35.6 µM (active)
same,Potency,[4],39.9 µM (active)
same,Potency,[3],35.6 µM (active)
CCCCCCCCCCCCSCCOCCO,Potency,[5],24.5 µM (active)
same,Potency,[4],15.5 µM (active)
same,Potency,[2],inactive
same,Potency,[3],inactive
COc1cccc([C@H](O)C2CCN(CCc3ccc(F)cc3)CC2)c1OC,Potency,[5],inactive
same,Potency,[4],inactive
same,Potency,[3],inactive
COc1ccc(C(=O)c2ccc(C)cc2)c(O)c1,Potency,[5],22.7 µM (active)
same,Potency,[4],20.2 µM (active)
same,Potency,[3],inactive
Clc1nc2ccccc2nc1Cl,Potency,[5],inactive
same,Potency,[4],5.09 µM (active)
same,Potency,[2],inactive
same,Potency,[3],inactive
CCCCCCCCCCCCCCCCC(=O)O,Potency,[5],inactive
same,Potency,[4],inactive
same,Potency,[2],inactive
same,Potency,[3],inactive
CC1(C)CC(O)CC(C)(C)N1[O],Potency,[5],inactive
same,Potency,[4],inactive
same,Potency,[2],inactive
same,Potency,[3],inactive
CCCCCCCCCC(C)C=O (configuration not stated),Potency,[5],44.8 µM (active)
same,Potency,[2],inactive
same,Potency,[3],inactive
C1=COCCC1,Potency,[5],inactive
same,Potency,[4],inactive
same,Potency,[2],inactive
same,Potency,[3],inactive
CCOCCn1c(N2CCCN(C)CC2)nc2ccccc21,Potency,[4],inactive
same,Potency,[2],7.56 µM (active)
Clc1cc(Cl)c2c(c1)N=C1CCCCCN1C2,Potency,[5],inactive
same,Potency,[4],5.49 µM (active)
same,Potency,[2],9.52 µM (active)
same,Potency,[3],inactive
C[C@H](CN1CCCC1)C(=O)c1ccc(C(F)(F)F)cc1,Potency,[5],inactive
same,Potency,[2],inactive
same,Potency,[3],inactive
CC(=O)CC/C=C(\C)CC/C=C(\C)CC/C=C(\C)CCC=C(C)C,Potency,[5],30.9 µM (active)
same,Potency,[2],inactive
O=C(OCCOCCOCCOC(=O)c1ccccc1)c1ccccc1,Potency,[5],inactive
same,Potency,[4],17.8 µM (active)
same,Potency,[2],inactive
same,Potency,[3],inactive
CC(C)Oc1ccccc1O,Potency,[5],inactive
same,Potency,[4],inactive
same,Potency,[2],inactive
same,Potency,[3],inactive
CCCCCCCCS,Potency,[5],inactive
same,Potency,[4],inactive
same,Potency,[2],inactive
same,Potency,[3],inactive
CCOC(OCC)OCC,Potency,[5],inactive
same,Potency,[2],inactive
same,Potency,[3],inactive
CCc1c(C)[nH]c2c1C(=O)C(CN1CCOCC1)CC2 (configuration not stated),Potency,[4],inactive
same,Potency,[2],inactive
CCCC1CCOC(C)S1 (configuration not stated),Potency,[5],inactive
same,Potency,[4],inactive
same,Potency,[2],inactive
same,Potency,[3],inactive
C=C[Si]1(C)O[Si](C)(C=C)O[Si](C)(C=C)O[Si](C)(C=C)O1 (configuration not stated),Potency,[5],inactive
same,Potency,[2],inactive
O=[N+]([O-])c1ccc(Cl)cc1Cl,Potency,[5],inactive
same,Potency,[2],inactive
same,Potency,[3],inactive
O=C(O)c1ccc2cc(O)ccc2c1,Potency,[5],inactive
same,Potency,[4],inactive
same,Potency,[2],inactive
same,Potency,[3],inactive
CCCCCCCCCCCCCCCCCCCl,"activity change, negative = inhibition",[5],-2.7% [at 10.5 µM] (inactive)
same,"activity change, negative = inhibition",[4],-4.9% [at 10.5 µM] (inactive)
same,"activity change, negative = inhibition",[2],6.07% [at 6.97 µM] (inactive)
same,"activity change, negative = inhibition",[3],-1.1% [at 10.5 µM] (inactive)
O=C(O)c1cc(C(=O)O)cc([N+](=O)[O-])c1,Potency,[5],inactive
same,Potency,[2],inactive
same,Potency,[3],inactive
CC(C)=CCC/C(C)=C/C=N/O,Potency,[5],39.9 µM (active)
same,Potency,[4],39.9 µM (active)
same,Potency,[2],inactive
same,Potency,[3],28.3 µM (active)
Cc1c(-c2cccnc2)c2ccccc2n1CCCCC(=O)O,Potency,[5],31.7 µM (active)
same,Potency,[4],31.7 µM (active)
same,Potency,[2],inactive
same,Potency,[3],5.03 µM (active)
O=C(O)CCc1nc2ccccc2[nH]1,Potency,[5],inactive
same,Potency,[4],inactive
same,Potency,[2],inactive
same,Potency,[3],inactive
NC(=O)c1cc[n+](CC2=C(C(=O)[O-])N3C(=O)[C@@H](NC(=O)Cc4cccs4)[C@H]3SC2)cc1,Potency,[5],inactive
same,Potency,[4],inactive
same,Potency,[2],inactive
same,Potency,[3],inactive
N#C[C@@H]1CC(F)(F)CN1C(=O)CNC1CC2CCC(C1)N2c1ncccn1 (some centres not stated),Potency,[4],inactive
same,Potency,[2],inactive
